Measurements taken from PubChem BioAssay AID1619 (SRMLSC, 2009).
About 830 (0.38%) of roughly 220,000 compounds were called active.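 Rule for the calls: active = compound inhibiting the enzyme by more than half at any dose during confirmatory dose-response retesting; inconclusive = strong single-dose inhibitors picked by rank but not retested; inactive = the rest.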 Only a sample is shown. Entries with a potency or affinity are not part of this list.

Each compound was assayed against Leucine aminopeptidase (Plasmodium falciparum (isolate 3D7)) (UniProt Q8IL11) (assay: P. falciparum M17LAP inhibitors, primary screen, biochemical, fluorogenic H-Leu-NHMec substrate, 1536-well (AID 1619;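 note: plate controls were full reaction with DMSO carrier for no effect and no enzyme background for full effect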)). Settings: recombinant M17LAP, H-Leu-NHMec fluorogenic kinetic assay; at 30 µM; active compounds read high.
Leucine aminopeptidase (Plasmodium falciparum (isolate 3D7)), sequence (Q8IL11 whole entry, looked up): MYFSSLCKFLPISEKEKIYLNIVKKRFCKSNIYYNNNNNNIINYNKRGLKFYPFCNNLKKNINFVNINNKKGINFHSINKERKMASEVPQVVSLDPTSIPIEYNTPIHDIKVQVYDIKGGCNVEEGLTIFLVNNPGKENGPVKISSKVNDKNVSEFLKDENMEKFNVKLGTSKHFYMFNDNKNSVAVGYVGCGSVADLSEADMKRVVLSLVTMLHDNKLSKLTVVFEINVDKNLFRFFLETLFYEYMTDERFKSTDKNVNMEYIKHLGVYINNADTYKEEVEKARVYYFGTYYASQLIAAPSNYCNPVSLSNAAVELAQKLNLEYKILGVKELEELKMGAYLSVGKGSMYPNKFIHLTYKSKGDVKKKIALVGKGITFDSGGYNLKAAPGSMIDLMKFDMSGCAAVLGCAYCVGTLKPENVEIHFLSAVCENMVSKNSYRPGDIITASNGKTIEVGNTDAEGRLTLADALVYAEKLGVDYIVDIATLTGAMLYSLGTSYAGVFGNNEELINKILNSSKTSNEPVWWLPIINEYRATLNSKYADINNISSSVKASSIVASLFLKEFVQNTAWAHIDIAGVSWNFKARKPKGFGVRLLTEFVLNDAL

inhibition, inactive:
O=C(CSc1nnc2sc3ccccc3n12)c1ccco1 -1.98%
O=C(CC1SC(=NCCc2ccccc2)N(/N=C/c2cccs2)C1=O)Nc1ccc(Cl)cc1 (centres undefined) -1.78%
c1ccc2c(-c3cc(C4CCNCC4)[nH]n3)cccc2c1 -3.07%
CCCc1cc(C(=O)NCc2ccco2)no1 -5.04%
COc1ccccc1CC(=O)NNC(=O)c1cccs1 -2.69%
O=C(CSc1nccc(=O)[nH]1)N1CCN(c2ccccc2)CC1 5.66%
CCOC(=O)COc1ccc(S(=O)(=O)Nc2ccc3c(c2)OCCO3)cc1 2.78%
Cn1c(SCC(=O)Nc2ccc(Br)cc2)nc(O)cc1=O 10.4%
Cc1cc(C)nc(NC(=O)CSc2nccc(C)n2)n1 5.87%
Cc1ccc(NC(=O)CSc2nc(O)cc(=O)n2C)cc1 7.3%
COc1ccc(NC(=O)CSc2nc(C)cc(C)n2)cc1 44%
COc1ccc(NC(=O)CSc2nc(C)cc(C(F)(F)F)n2)cc1 19%
COc1ccc2nc(NC(=O)CSc3nccc(C)n3)sc2c1 1.42%
COC(=O)c1ccc(NC(=O)CSc2nc(C)cc(=O)[nH]2)cc1 35.4%
Cc1cc(=O)[nH]c(SCC(=O)Nc2ccc(C(=O)O)cc2)n1 8.39%
Cc1cc(C)n(-c2nnc(C)n2N)n1 1.79%
COc1ccc(-c2ccn(-c3cccc(F)n3)n2)cc1 10.6%
O=C(N/N=C/c1ccc2c(c1)OCO2)C(=O)Nc1ccccc1 5.86%
CC(=O)c1ccccc1OCCn1nnc(-c2ccc(C)cc2)n1 12.1%
CCCOc1ccc(-c2c(C(=O)N/N=C/c3ccc(C)cc3)nnn2-c2nonc2N)cc1 -4.98%
CCOC(=O)C1=C(Nc2ccc(C)cc2)CC(C)(O)C(C(=O)OCC)C1c1ccccc1 (centres undefined) 0.02%
Cc1cc(C)nc(N2CCC(C(=O)Nc3nnc(C)s3)CC2)n1 1.03%
CC(C)(C)Nc1nc2cc([N+](=O)[O-])ccc2o1 2.86%
COc1ccc(NC(=O)CSc2ccc(C)cc2)cc1 -1.37%
CCN(CC)c1ccc(NC(=O)CSc2nnc3nc(C)cc(C)n23)cc1 45.5%
Cc1cc(C)nc(SCC(=O)Nc2ccc(N3CCOCC3)cc2)n1 24.8%
Cc1nn(-c2nnc(C)c(=O)[nH]2)c(C)c1SCC(=O)Nc1ccc(F)cc1 46.2%
COc1ccc(NC(=O)CSc2c(C)n[nH]c2C)cc1 21.7%
Cc1nn(-c2nnc(C)c(=O)[nH]2)c(C)c1SCC(=O)Nc1ccc(C(C)C)cc1 63.3%
